The entries come from a sample that favours hits as a whole.
ClpP mod: qHTS Assay for Activators of ClpP; ATP-dependent Clp protease proteolytic subunit (Bacillus subtilis (strain 168)), P80244; Potency, µM (titrated, usually from 57.5 µM), inactives show top-dose activity change, negative = active; purified B. subtilis ClpP, FRET peptide cleavage, 20 min; 340,000 tested, 1.9% active; active = well fitted falling curve with a large enough effect; inconclusive = small, poorly fitted or top-dose-only effect; inactive = no such curve, though single readings can be large or run the other way; note: potency is the fitted concentration of half-maximal effect; the source files actives as falling curves though it sought activators and does not explain the sign; nearly all actives have a fitted effect of over 65% in size
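Buffer: 100 mM Tris/HCl pH8, 100 mM KCl, 0.05% low protease BSA, 2.5% glycerol, 0.01% Tween-20. ClpP 10 microg/mL final; 20 min RT; delta FRET normalized to ADEP and DMSO controls.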
MLL CXXC-DNA inh: blocks binding of human MLL CXXC domain to DNA. MLL-CXXC / FITC-HOXA9 DNA fluorescence polarization. Potency, µM (titrated, usually from 115 µM), for the others: top-dose activity change, negative = inhibition, actives largely listed as inhibitors. 290,000 tested, 0.037% active. AID 2662; active = well fitted inhibition curve with a large enough effect in the polarisation, with a control signal flat, not every such curve was filed as active; inconclusive = small, poorly fitted or top-dose-only effect, or effect the other way, or a change in a side signal; inactive = no such curve, though single readings can be large or run the other way; the % refers to the polarisation; note: potency is the fitted concentration of half-maximal effect
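Steps: dispense CXXC domain solution (7 uM) → pin compounds or unlabeled HOX-A9 DNA control → 5 min ambient → add FLSN-HOX-A9 solution (50 nM) → spin → 30 min ambient → fluorescence polarization. Tris pH 7.5/NaCl/DTT/BSA buffer.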
Menin-MLL TR inh: inhibitors of human menin-MLL interaction, mutant MLL peptide. 270,000 tested, 0.23% active. Menin + Texas Red MLL mutant peptide, fluorescence polarization. O00255. AID 1768. Potency, µM (doses to about 61.6 µM), without a hit: at the highest dose FP activity change, negative = inhibition, hits mostly inhibitors; active = well fitted inhibition curve with a large enough effect in the polarisation, with a control signal flat, not every such curve was filed as active; inconclusive = small, poorly fitted or top-dose-only effect, or effect the other way, or a change in a side signal; inactive = no such curve, though single readings can be large or run the other way; the % refers to the polarisation; note: potency is the fitted concentration of half-maximal effect; % of control where 0% means no effect
Target sequence (O00255 whole entry, looked up): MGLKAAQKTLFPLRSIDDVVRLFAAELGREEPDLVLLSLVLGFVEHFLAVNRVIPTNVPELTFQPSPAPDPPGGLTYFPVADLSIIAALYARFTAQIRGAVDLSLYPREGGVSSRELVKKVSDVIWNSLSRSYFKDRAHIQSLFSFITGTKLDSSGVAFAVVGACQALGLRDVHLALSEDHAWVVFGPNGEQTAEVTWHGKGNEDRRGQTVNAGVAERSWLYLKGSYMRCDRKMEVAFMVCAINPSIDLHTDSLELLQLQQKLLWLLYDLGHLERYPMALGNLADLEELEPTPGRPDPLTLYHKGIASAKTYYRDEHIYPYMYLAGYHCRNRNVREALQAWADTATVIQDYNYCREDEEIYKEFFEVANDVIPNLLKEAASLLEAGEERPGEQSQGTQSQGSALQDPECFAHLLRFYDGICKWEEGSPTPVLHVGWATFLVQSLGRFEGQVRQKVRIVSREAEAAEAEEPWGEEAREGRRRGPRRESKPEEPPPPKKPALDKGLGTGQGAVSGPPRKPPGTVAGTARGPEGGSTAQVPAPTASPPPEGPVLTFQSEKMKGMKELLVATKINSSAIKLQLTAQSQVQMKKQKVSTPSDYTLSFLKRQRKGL
Menin MLL FP FL: displaces fluorescein MLL peptide from human menin. Fluorescence polarization, fluorescein-MLL peptide displacement from menin. FP activity change, % at 61.4 µM. 290,000 tested, under 10 active. AID 1766; active = well fitted curve in the direction sought with a large enough effect in the polarisation, not every such curve was filed as active; inconclusive = small, poorly fitted or top-dose-only effect, or effect the other way, or a change in a side signal; inactive = no such curve, though single readings can be large or run the other way; the % refers to the polarisation; note: % of control where 0% means no effect
p53 reactivation: re-activators of mutant p53. H1299 p53-A138V BP100-luciferase reporter, luminescence, 24 h. Potency, µM (highest dose often 92.2 µM), inactives show at the highest dose activity change, positive = activation, most hits filed as activators. 320,000 tested, 0.063% active. AID 504706; active = well fitted activation curve with a large enough effect; inconclusive = small, poorly fitted or top-dose-only effect; inactive = no such curve, though single readings can be large or run the other way; note: potency is the fitted concentration of half-maximal effect; % of control where 0% means no effect; nearly all actives have a fitted effect of over 45% in size
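H1299 (p53-null), stable ts p53-A138V + BP100-Luc; 1000 cells/well, Opti-MEM/10% FBS; cpd 4 pt, 1:5; 24 h, 37 deg C, 5% CO2; detection reagent 10 min RT; luminescence.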
Numbers without * were called inactive; [ ] = remark or other dose.

Screening COc1ccc(-c2cc(-c3ccccc3)c(C#N)c(SCC(=O)Nc3ncc(C)s3)n2)cc1 returned ClpP mod 7.9µM*, MLL CXXC-DNA inh 26%, Menin-MLL TR inh inconclusive, Menin MLL FP FL 8 and p53 reactivation -4%.
Screening CC(=O)Nc1ccc(C(=O)OCC(=O)Nc2ccc(N3CCOCC3)cc2)cc1 returned ClpP mod -2%, MLL CXXC-DNA inh 4%, Menin-MLL TR inh 11%, Menin MLL FP FL 3 and p53 reactivation -1%.
For Cc1ccc(S(=O)(=O)c2c(N)n(CCCO)c3nc4ccccc4nc23)cc1 the results were ClpP mod 29%, MLL CXXC-DNA inh 5%, Menin-MLL TR inh -1%, Menin MLL FP FL 1 and p53 reactivation 0%.
For CCN(CC)c1ccc(-c2nnc(SCC(=O)NCc3ccco3)n2CC)cc1 the results were ClpP mod -4%.
CCCCn1c(NC(=O)c2ccc(Br)o2)c(S(=O)(=O)c2ccccc2)c2nc3ccccc3nc21 was read as ClpP mod -20%, MLL CXXC-DNA inh 2%, Menin MLL FP FL 5 and p53 reactivation -8%.
COc1ccc(CNCC(=O)Nc2cccc(S(N)(=O)=O)c2)cc1 was read as ClpP mod 35µM*, MLL CXXC-DNA inh 3%, Menin-MLL TR inh 3%, Menin MLL FP FL 2 and p53 reactivation -6%.
For O=C(NCc1ccccc1)N(Cc1nc2ccccc2c(=O)[nH]1)C1CCCC1 the results were ClpP mod 14µM*, MLL CXXC-DNA inh -10%, Menin-MLL TR inh -3%[11.7 µM], Menin MLL FP FL 2 and p53 reactivation 10%.
Screening O=C(O)CCS(=O)(=O)c1nc(-c2cccs2)cc(C(F)(F)F)n1 returned ClpP mod 14µM*, MLL CXXC-DNA inh 4%, Menin-MLL TR inh 0%, Menin MLL FP FL -1 and p53 reactivation 17%.
Screening COc1cc(CNc2cccc(C(=O)O)c2)cc(Br)c1OCC(=O)NC(C)(C)C returned ClpP mod 25µM*, MLL CXXC-DNA inh -10%, Menin-MLL TR inh -13%, Menin MLL FP FL 1 and p53 reactivation -9%.
Screening CCOc1ccc(NC(=O)CCn2c(=O)c3cccn3c3cccnc32)cc1 returned ClpP mod 35%.
COC(=O)c1ccccc1NC(=O)Oc1ccc(F)cc1 was read as ClpP mod 25µM*, MLL CXXC-DNA inh -1%, Menin MLL FP FL 3 and p53 reactivation 5%.
Screening CC(=O)N[C@H]1CSSC[C@@H](C(=O)N2CCC[C@H]2C(=O)N2CCC[C@H]2C(=O)N[C@@H](CCCCN)C(=O)N[C@@H](CC(=O)O)C(N)=O)NC(=O)CNC(=O)[C@H](Cc2c[nH]c3ccccc23)NC(=O)[C@H](CCCNC(=N)N)NC(=O)[C@@H](Cc2ccc(Cl)c(Cl)c2)NC(=O)[C@H](Cc2cnc[nH]2)NC(=O)[C@H](CCC(=O)O)NC1=O returned Menin-MLL TR inh 3% and Menin MLL FP FL -3.
COc1ccc(CCn2c3c(c(=O)[nH]c2=O)C(NC(=O)c2ccccc2)(C(F)(F)F)C(=O)N3)cc1OC (stereo not given) was read as ClpP mod 0%.
`COc1ccc(-c2cc(C(F)(F)F)nc(-n3cc(Br)cn3)n2)cc1` gave ClpP mod inconclusive, MLL CXXC-DNA inh 5%, Menin-MLL TR inh 5%, Menin MLL FP FL -3 and p53 reactivation -4%.
COc1ccc(OC)c(NC(=O)c2ccc3c(c2)c(C)c(C)n3Cc2ccc(F)cc2)c1 was read as ClpP mod 22µM*.
`Cc1ccccc1Cc1c(C)nc2c(C(=O)NCc3ccc4c(c3)OCO4)cnn2c1C` gave ClpP mod 104%, MLL CXXC-DNA inh 16%, Menin-MLL TR inh -7%, Menin MLL FP FL 5 and p53 reactivation -6%.
O=C(NCCCN1CCCC1=O)c1cc(-c2ccc(F)cc2)nc2ccccc12 was read as ClpP mod 8.9µM* and p53 reactivation -1%.
For CCc1cccc2cc(C(O)CNC(C)(C)C)oc12 (stereo not given) the results were Menin-MLL TR inh -8% and Menin MLL FP FL 0.
For C=CCNC(=O)/C(C#N)=C/c1ccc(SC)cc1 the results were ClpP mod 25µM*, MLL CXXC-DNA inh -6%, Menin-MLL TR inh 6%, Menin MLL FP FL 1 and p53 reactivation 5%.
`COc1ccc(C(=O)Oc2coc(CSc3nnc(NC(=O)c4cccs4)s3)cc2=O)cc1` gave ClpP mod 28µM*, MLL CXXC-DNA inh 161%, Menin-MLL TR inh inconclusive, Menin MLL FP FL 8 and p53 reactivation 6%.
For FC(F)(F)c1cc(-c2ccccc2)nc(-n2cc(Cl)cn2)n1 the results were ClpP mod -1%, MLL CXXC-DNA inh 19%, Menin-MLL TR inh -17%, Menin MLL FP FL 0 and p53 reactivation -4%.
Screening O=C(NCC1(N2CCCCC2)CCCCC1)C1CC(=O)N(c2ccc3c(c2)OCCO3)C1 (stereo not given) returned ClpP mod 8.9µM*, MLL CXXC-DNA inh 5%, Menin-MLL TR inh inconclusive, Menin MLL FP FL -4 and p53 reactivation 1%.
Screening Cc1ccccc1NC(=S)NCCC(c1ccccc1)c1ccccc1 returned ClpP mod 13µM*, MLL CXXC-DNA inh 10%, Menin-MLL TR inh 2%, Menin MLL FP FL 1 and p53 reactivation 2%.
`COc1ccc(O[C@H]2C=C[C@@H](c3ccccc3)O[C@@H]2CON=C(C)C)cc1` gave Menin-MLL TR inh 6%[11.7 µM] and Menin MLL FP FL 1[11.7 µM].
COc1cnc(-c2ccccn2)nc1Sc1ccc(Cl)cc1 was read as ClpP mod -1%, MLL CXXC-DNA inh 2%, Menin-MLL TR inh 5%, Menin MLL FP FL 0 and p53 reactivation -1%.
Screening c1ccc(N2CCN(c3nc(NCc4ccco4)c4ccccc4n3)CC2)cc1 returned ClpP mod inconclusive, MLL CXXC-DNA inh inconclusive, Menin-MLL TR inh 21%, Menin MLL FP FL 0 and p53 reactivation -11%.
`COC(=O)c1ccc(-c2ccco2)n1Cc1cc(C)ccc1C` gave ClpP mod 32µM*, MLL CXXC-DNA inh 5%, Menin-MLL TR inh -5%, Menin MLL FP FL 1 and p53 reactivation 7%.
For O=C(c1c(Cl)cccc1Cl)N1CCN(c2ccccn2)CC1 the results were ClpP mod 32µM*, MLL CXXC-DNA inh 8%, Menin-MLL TR inh 5%, Menin MLL FP FL 1 and p53 reactivation -7%.
Screening CCOC(=O)c1cccc(S(=O)(=O)N(CCO)Cc2cc3cc(OC)c(OC)cc3[nH]c2=O)c1 returned ClpP mod -17%, MLL CXXC-DNA inh -3%, Menin-MLL TR inh -14%, Menin MLL FP FL 2 and p53 reactivation 9%.
For Cc1ccnc2ccc3ccccc3c12 the results were ClpP mod 5%.
For COc1ccc(N2CC(NC(=O)/C=C\c3ccc(OC)c(OC)c3)CC2=O)cc1 (stereo not given) the results were ClpP mod 32µM*.
For CN(C)c1ccc(/C=C/c2ccnc3cc(Cl)cc(Cl)c23)cc1 the results were ClpP mod -5%.
Screening COc1ccc(S(=O)(=O)n2ccnc2)c2cccnc12 returned ClpP mod 13µM*, MLL CXXC-DNA inh 13%, Menin-MLL TR inh -19%, Menin MLL FP FL 2 and p53 reactivation 16%.
Screening c1ccc(-n2c(-c3ccncc3)nnc2-c2ccco2)cc1 returned ClpP mod inconclusive, MLL CXXC-DNA inh 5%, Menin-MLL TR inh -9%, Menin MLL FP FL 1 and p53 reactivation 1%.

Screening data (PubChem BioAssay)
